Data reported in PubChem BioAssay (NCI).
The panel holds about 83,000 compounds, 20% with a hit somewhere; the sample as a whole holds those more often.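 For each line, cells grew in 96-well plates with the test compound present at a single concentration for 48 hours.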 Active and inactive are the calls of the source. The calls were made as follows: active = growth percent below 10; inactive = the rest.

Legend:
Assay in all cases: NCI-60 one-dose screen, 48 h (100 = growth as untreated, 0 = no growth, -100 = all killed)
HCT-15 colon = system: HCT-15 colon
HT29 colon = system: HT29 colon
SNB-75 CNS = system: SNB-75 CNS
SNB-19 CNS = system: SNB-19 CNS
U251 CNS = system: U251 CNS
PC-3 prostate = system: PC-3 prostate
SK-MEL-5 melanoma = system: SK-MEL-5 melanoma
UACC-62 melanoma = system: UACC-62 melanoma
LOX IMVI melanoma = system: LOX IMVI melanoma
SK-MEL-28 melanoma = system: SK-MEL-28 melanoma
SK-MEL-2 melanoma = system: SK-MEL-2 melanoma
EKVX NSCLC = system: EKVX NSCLC
SN12C renal = system: SN12C renal
UO-31 renal = system: UO-31 renal
TK-10 renal = system: TK-10 renal
ACHN renal = system: ACHN renal
CAKI-1 renal = system: CAKI-1 renal
A498 renal = system: A498 renal
CCRF-CEM leukemia = system: CCRF-CEM leukemia
MOLT-4 leukemia = system: MOLT-4 leukemia

Measured: growth

NC1=C(Cl)C(=O)c2ccccc2C1=O
inactive: HCT-15 colon; 10 µM 51% | HT29 colon; 10 µM 58.8% | SNB-19 CNS; 10 µM 72.1% | U251 CNS; 10 µM unless noted 50.5% | PC-3 prostate; 10 µM 53% | LOX IMVI melanoma; 10 µM unless noted 19.2% | SK-MEL-28 melanoma; 10 µM 105% | SK-MEL-2 melanoma; 10 µM 51.9% | EKVX NSCLC; 10 µM 107% | SN12C renal; 10 µM 62.5% | UO-31 renal; 10 µM 84.3% | TK-10 renal; 10 µM 120% | ACHN renal; 10 µM 76.8% | CAKI-1 renal; 10 µM 89.5% | A498 renal; 10 µM 104% | CCRF-CEM leukemia; 10 µM 46% | MOLT-4 leukemia; 10 µM 56.1%
active: SNB-75 CNS; 10 µM -0.135% | SK-MEL-5 melanoma; 10 µM unless noted -80.8% | UACC-62 melanoma; 10 µM -41.4%

Clc1ccc(/C=C/c2ccccn2)c(Cl)c1
inactive: HCT-15 colon; 10 µM 68.2% | HT29 colon; 10 µM 83.3% | SNB-75 CNS; 10 µM 61.2% | SNB-19 CNS; 10 µM 92.7% | U251 CNS; 10 µM unless noted 79.1% | PC-3 prostate; 10 µM 85.9% | SK-MEL-5 melanoma; 10 µM unless noted 81.6% | UACC-62 melanoma; 10 µM 80.6% | LOX IMVI melanoma; 10 µM unless noted 91.3% | SK-MEL-28 melanoma; 10 µM 120% | SK-MEL-2 melanoma; 10 µM 107% | EKVX NSCLC; 10 µM 58.9% | SN12C renal; 10 µM 94.4% | UO-31 renal; 10 µM 59.6% | TK-10 renal; 10 µM 98% | ACHN renal; 10 µM 104% | CAKI-1 renal; 10 µM 72.7% | MOLT-4 leukemia; 10 µM 79.5%

O=[N+]([O-])C1=C(c2ccccc2)SC=C(c2ccccc2)S1
inactive: HCT-15 colon; 10 µM 58.7% | HT29 colon; 10 µM 69.8% | SNB-75 CNS; 10 µM 92.7% | SNB-19 CNS; 10 µM 78.3% | U251 CNS; 10 µM unless noted 51.5% | PC-3 prostate; 10 µM 62% | SK-MEL-5 melanoma; 10 µM unless noted 87% | UACC-62 melanoma; 10 µM 54.5% | SK-MEL-28 melanoma; 10 µM 88.2% | SK-MEL-2 melanoma; 10 µM 88.3% | EKVX NSCLC; 10 µM 92.3% | SN12C renal; 10 µM 73.7% | UO-31 renal; 10 µM 71.6% | TK-10 renal; 10 µM 104% | ACHN renal; 10 µM 83.5% | CAKI-1 renal; 10 µM 85.5% | A498 renal; 10 µM 84% | CCRF-CEM leukemia; 10 µM 14.8% | MOLT-4 leukemia; 10 µM 26.4%
active: LOX IMVI melanoma; 10 µM unless noted 4.56%

O=C(/C=C/c1cccnc1)c1ccccc1
inactive: HCT-15 colon; 10 µM 63.2% | HT29 colon; 10 µM 14.1% | SNB-75 CNS; 10 µM 87.8% | SNB-19 CNS; 10 µM 82.8% | U251 CNS; 10 µM unless noted 37.3% | PC-3 prostate; 10 µM 88.1% | SK-MEL-5 melanoma; 10 µM unless noted 103% | UACC-62 melanoma; 10 µM 103% | LOX IMVI melanoma; 10 µM unless noted 27.5% | SK-MEL-28 melanoma; 10 µM 102% | SK-MEL-2 melanoma; 10 µM 94.2% | EKVX NSCLC; 10 µM 103% | SN12C renal; 10 µM 100% | UO-31 renal; 10 µM 84.1% | TK-10 renal; 10 µM 93.9% | ACHN renal; 10 µM 79.8% | A498 renal; 10 µM 89.7% | CCRF-CEM leukemia; 10 µM 41.3% | MOLT-4 leukemia; 10 µM 82.3%

COc1cccc2c1C(=O)c1c(O)c3c(c(O)c1C2=O)C[C@@](O)(C(=O)CO)C[C@@H]3OC1CC(N)C(O)C(C)O1 (stereo partly drawn)
active: HT29 colon; 10 µM 4.69% | SNB-75 CNS; 2.5 µM 7.99% | SNB-75 CNS; 10 µM -61.7% | SNB-19 CNS; 10 µM -0.904% | U251 CNS; 10 µM 9.22% | PC-3 prostate; 10 µM 1.27% | SK-MEL-5 melanoma; 10 µM -85.1% | UACC-62 melanoma; 10 µM -60% | LOX IMVI melanoma; 1 µM 8.33% | LOX IMVI melanoma; 10 µM 5.68% | SK-MEL-28 melanoma; 10 µM -17% | SK-MEL-2 melanoma; 10 µM -28.5% | SN12C renal; 1 µM -4.11% | SN12C renal; 2.5 µM 2.46% | UO-31 renal; 10 µM 4.05% | ACHN renal; 10 µM -13.8% | CAKI-1 renal; 10 µM -28.9% | CCRF-CEM leukemia; 10 µM -11.8% | MOLT-4 leukemia; 1 µM 5.51% | MOLT-4 leukemia; 2.5 µM -21.6% | MOLT-4 leukemia; 10 µM -12%
inactive: HCT-15 colon; 0.0025 µM 99.2% | HCT-15 colon; 1 µM 81.9% | HCT-15 colon; 2.5 µM 70.2% | HCT-15 colon; 10 µM 15.2% | HT29 colon; 0.0025 µM 93.2% | HT29 colon; 1 µM 40.7% | HT29 colon; 2.5 µM 55% | SNB-75 CNS; 0.0025 µM 98% | SNB-75 CNS; 1 µM 33% | SNB-19 CNS; 0.0025 µM 92.5% | SNB-19 CNS; 1 µM 21.1% | SNB-19 CNS; 2.5 µM 35.6% | U251 CNS; 0.0025 µM 83.6% | U251 CNS; 2.5 µM 16.4% | PC-3 prostate; 0.0025 µM 100% | PC-3 prostate; 1 µM 54.7% | SK-MEL-5 melanoma; 0.0025 µM 93.2% | UACC-62 melanoma; 0.0025 µM 97.5% | UACC-62 melanoma; 1 µM 14.8% | LOX IMVI melanoma; 0.0025 µM 81.7% | SK-MEL-28 melanoma; 0.0025 µM 93.7% | SK-MEL-28 melanoma; 1 µM 65.7% | SK-MEL-28 melanoma; 2.5 µM 70.7% | SK-MEL-2 melanoma; 0.0025 µM 112% | SK-MEL-2 melanoma; 1 µM 31.3% | SK-MEL-2 melanoma; 2.5 µM 75.1% | EKVX NSCLC; 0.0025 µM 102% | EKVX NSCLC; 1 µM 65.8% | EKVX NSCLC; 2.5 µM 88.8% | EKVX NSCLC; 10 µM 24.6% | SN12C renal; 0.0025 µM 104% | SN12C renal; 10 µM 12% | UO-31 renal; 0.0025 µM 87.1% | UO-31 renal; 1 µM 61.3% | UO-31 renal; 2.5 µM 67.3% | TK-10 renal; 1 µM 63.3% | TK-10 renal; 2.5 µM 57.7% | TK-10 renal; 10 µM 25.4% | ACHN renal; 0.0025 µM 102% | ACHN renal; 1 µM 19.6% | ACHN renal; 2.5 µM 35.6% | CAKI-1 renal; 1 µM 45% | CAKI-1 renal; 2.5 µM 17.6% | A498 renal; 0.0025 µM 93.5% | A498 renal; 1 µM 76.5% | A498 renal; 2.5 µM 52.6% | CCRF-CEM leukemia; 0.0025 µM 104% | CCRF-CEM leukemia; 1 µM 26.8% | CCRF-CEM leukemia; 2.5 µM 53.3% | MOLT-4 leukemia; 0.0025 µM 94.5%
